Mac1 fbg inh – inhibitors of CD11b/CD18 adhesion to fibrinogen, primary screen, K562 cells, luminescence; 93,000 tested, 0.54% active; Integrin beta-2 (Homo sapiens) + Integrin alpha-M (Homo sapiens), P05107+P11215; ATPlite luminescence; Mn2+ added to activate the integrin; inhibition, % at 10 µM;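 active = primary inhibition of 50% or more at 10 µM, then 40% or more on retest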
CYP2C19 inh – blockers of cytochrome P450 2C19 activity – biochemical, luminescence, ADME assay, primary screen. CYP2C19 Supersomes, luciferin-H EGE luminescence, 30 min. inhibition, % at 5 µM. 96,000 tested, 21% active. AID 778, 2007;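 active = CYP2C19 inhibition above a set limit at 5 µM in the primary screen, cut at about 50% in these data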
Target sequence (P33261 whole entry, looked up): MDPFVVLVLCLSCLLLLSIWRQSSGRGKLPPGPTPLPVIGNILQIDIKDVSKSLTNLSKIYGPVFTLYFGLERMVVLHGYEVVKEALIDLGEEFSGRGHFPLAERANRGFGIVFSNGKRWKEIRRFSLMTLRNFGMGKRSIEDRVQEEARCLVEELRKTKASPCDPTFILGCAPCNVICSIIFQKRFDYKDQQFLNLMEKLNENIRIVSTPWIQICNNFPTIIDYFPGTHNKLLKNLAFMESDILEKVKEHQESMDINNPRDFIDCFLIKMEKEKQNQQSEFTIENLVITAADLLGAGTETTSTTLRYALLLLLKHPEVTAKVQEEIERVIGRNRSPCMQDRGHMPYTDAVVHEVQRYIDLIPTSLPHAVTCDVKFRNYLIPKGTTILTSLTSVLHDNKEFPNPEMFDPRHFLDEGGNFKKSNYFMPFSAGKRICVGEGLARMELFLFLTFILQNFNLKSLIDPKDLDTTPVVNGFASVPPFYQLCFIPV
CD11b adhes enh – enhancers of CD11b/CD18 adhesion to fibrinogen, primary screen, K562 cells, luminescence | Integrin beta-2 (Homo sapiens) + Integrin alpha-M (Homo sapiens), P05107+P11215 | ATPlite luminescence | activation, % at 10 µM | 93,000 tested, 0.07% active;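 active = 10 µM primary screen giving 50% or more activity, confirmed by 40% or more on retest at that dose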
CYP2C9 act – human CYP2C9 activators, primary screen, biochemical, luminescence; Cytochrome P450 2C9 (Homo sapiens), P11712; recombinant CYP2C9, luciferin-H conversion; stronger effect = higher value; factor 1 = untreated enzyme, 0 = blocked; activation factor at 5 µM; 96,000 tested, 1.4% active;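 active = activation factor of 2 or more for CYP2C9 at a 5 µM dose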
CYP2C19 act – human CYP2C19 activators, primary screen, biochemical, luminescence; Cytochrome P450 2C19 (Homo sapiens), P33261; recombinant CYP2C19, luciferin-H EGE luminescence; stronger effect = higher value; 0 = fully inhibited enzyme, 1 = untreated enzyme; activation factor at 5 µM; 96,000 tested, under 10 active; AID 1025, 2008;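 active = activation factor of at least 2 at 5 µM in the primary screen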
CYP2C9 inhib – blockers of cytochrome P450 2C9 activity – biochemical, luminescence, ADME assay, primary screen; P11712; CYP2C9 Supersomes, luciferin-H conversion; inhibition, % at 5 µM; 96,000 tested, 20% active; AID 777, 2007;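 active = blocking of liver enzyme CYP2C9 beyond about 50% at 5 µM, limit read from the data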
A number is an active result; – = inactive; · = no result given. An excerpt weighted towards active compounds, which were near 28% of everything screened.

SMILES	Mac1 fbg inh	CYP2C19 inh	CD11b adhes enh	CYP2C9 act	CYP2C19 act	CYP2C9 inhib
CC(=O)c1ccc2c3c(cccc13)CC2	–	–	–	3.6	–	–
O=C(c1ccc2ccccc2c1)N1CCN(c2ccccc2)CC1	–	62	–	–	–	–
COC(=O)c1ccc2ccn(CC(=O)NC3CCCCC3)c2c1	·	–	·	–	–	–
Cc1ccc(NC(=O)C2CC(=O)N(Cc3ccccc3)C2)cc1S(=O)(=O)N1CCCCCC1 (centres undefined)	–	·	–	·	·	·
CCCCOC(=O)c1c(C)oc2ccc(NS(=O)(=O)c3ccc4c5c(cccc35)C(=O)N4)cc12	–	66	–	–	–	96
CCOc1ccc(N2CC(C(=O)Nc3ccc(S(=O)(=O)Nc4ncccn4)cc3)CC2=O)cc1 (centres undefined)	–	–	–	–	–	–
Nc1nc(-c2cccc(Br)c2)cs1	–	64	–	–	–	–
O=C(CN(C(=O)c1ccc(Cl)cc1)N1C(=O)C2CCCCC2C1=O)c1ccc(Cl)cc1 (centres undefined)	·	–	·	–	–	–
O=S(=O)(c1ccc2c(c1)nc(COc1ccc(Cl)cc1)n2CC1CCCO1)N1CCOCC1 (centres undefined)	–	–	–	–	–	–
O=C(NC1CCCCC1)C(c1ccc(F)cc1)N(C(=O)c1cccs1)c1ccc2c(c1)OCO2 (centres undefined)	–	–	–	–	–	–
COC(=O)c1ccccc1NC(=O)COC(=O)c1ccco1	–	–	–	–	–	–
Cc1c(C)c2cc(Cl)c(OCc3nn[nH]n3)cc2oc1=O	–	92	–	–	–	94
N#Cc1c(NC(NC(=O)c2ccco2)C(=O)c2ccccc2)sc2c1CCCC2 (centres undefined)	–	–	–	–	–	76
COc1ccc(N(C(=O)C(C)C)S(=O)(=O)c2ccc3c(c2)n(C)c(=O)n3C)cc1	–	–	–	–	–	65
O=S(=O)(N/N=C1\CC(c2ccccc2)Oc2ccccc21)c1ccccc1 (centres undefined)	·	–	·	–	–	–
CSCC[C@H](NC(=O)OC(C)(C)C)c1nnc(SCC=C(C)C)o1	–	51	–	–	–	57
c1ccc(Cn2c(-c3ccco3)nc3nc4ccccc4nc32)cc1	–	–	–	–	–	–
CCOc1ccc(-c2nc(-c3cccnc3)no2)cc1OCC	–	62	–	–	–	–
CCCC1CCc2c(sc(N)c2C(N)=O)C1 (centres undefined)	–	67.5	–	–	–	68.8
CC1=C(C(=O)OC2CCCCCCC2)C(c2cc3c(cc2Br)OCO3)CC(=O)N1 (centres undefined)	–	75	–	–	–	85
CC(C(=O)Nc1ccc2c(c1)OCO2)N(c1ccc(Cl)cc1)S(C)(=O)=O (centres undefined)	–	98.2	–	–	–	93.4
CCOc1ccc(/C=C/C(=O)Nc2ccc(OC)cc2[N+](=O)[O-])cc1	–	–	–	2.4	–	–
O=C1C(C=NCc2cccnc2)=C(O)c2ccccc21	–	–	–	–	–	–
Cc1cccc(N2C(N)=C(C#N)C(C#N)(C#N)C2c2ccccc2)c1 (centres undefined)	–	–	–	–	–	55
NC(=O)c1cccc2c1C(=O)N(C1CCCCC1)C2	–	–	–	–	–	–
SMILES	Mac1 fbg inh	CYP2C19 inh	CD11b adhes enh	CYP2C9 act	CYP2C19 act	CYP2C9 inhib
COc1cccc(OCCNC(=O)c2ccccc2Sc2ccccc2C#N)c1	–	·	–	·	·	·
O=C(Nc1cccc(-c2nc3ccccc3[nH]2)c1)c1ccco1	–	82.4	–	–	–	71.9
CCCOc1ccc(-c2cnc(N)s2)cc1	–	–	–	–	–	–
O=C(c1cccnc1)N1CCN(Cc2cccc(Br)c2)CC1	–	94	–	–	–	–
COc1ccc(NC(=O)[C@@H]2[C@@H]3C(=O)N(C4CCCCC4)C(=O)[C@@H]3C3c4ccccc4C=CN32)cc1 (some centres undefined)	–	–	–	–	–	57
CN(C)/C=N/c1ncc(C(=O)c2ccccc2)s1	–	–	–	–	–	–
CCS(=O)(=O)Nc1ccc(C(=O)CC2(O)C(=O)Nc3ccc(Br)cc32)cc1 (centres undefined)	–	–	–	–	–	–
CCOc1ccccc1NC(=O)N1CCC(C(=O)c2ccc(F)cc2)CC1	–	83	–	2.5	–	–
C/C(=N\NC(N)=S)C12CC3CC(CC(C3)C1)C2	–	–	–	–	–	–

Assay outcomes (PubChem BioAssay)
